Source: PubChem BioAssay (Broad Institute)
Rows were chosen to be rich in hits. Some 1.3% of all compounds tested hit in one or more screens of this group.
C2C12 statin = protects C2C12 myotubes from simvastatin toxicity; ATP luminescence, 48 h; scaled: DMSO 0, geranylgeraniol control 100; rescue of ATP level, % at 7.49 µM; actives 0.78% (n = 330,000); AID 602340;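 active = mean ATP rescue above about 67%, or every replicate alone reaching that limit, limit read from the data, passing the limit was not always enough; inconclusive = no clear call, values can overlap the other calls; inactive = mean under the limit and some replicate under it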;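 note: myotubes were challenged with 10 µM simvastatin during compound exposure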
AI-2 QS mod = Vibrio harveyi AI-2 quorum sensing modulation; activity change, % at 7.5 µM; actives 0.4% (n = 300,000); Vibrio harveyi JMH597 AI-2 luminescence/OD600 ratio, 9 h; hits give low values; strain lacks LuxN and CqsS sensors; 0 = neutral-control median; in the data active = activity change below about -75%, passing the limit was not always enough; inconclusive = no clear call, values can overlap the other calls;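 note: luminescence divided by OD600 gain over 9 h not by final OD600 alone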
Rce1 inhib = inhibitors of yeast Ras-converting enzyme; calls only; yeast membranes, quenched prenylated peptide cleavage fluorescence; actives 0.27% (n = 290,000); Q03530;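 active = fall in fluorescence gain of 50% or more versus controls, with final raw signal at or below 3038400; inconclusive = same 50% fall but final raw signal above 3038400; inactive = fall in fluorescence gain under 50%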
Target sequence (Q03530 whole entry, looked up): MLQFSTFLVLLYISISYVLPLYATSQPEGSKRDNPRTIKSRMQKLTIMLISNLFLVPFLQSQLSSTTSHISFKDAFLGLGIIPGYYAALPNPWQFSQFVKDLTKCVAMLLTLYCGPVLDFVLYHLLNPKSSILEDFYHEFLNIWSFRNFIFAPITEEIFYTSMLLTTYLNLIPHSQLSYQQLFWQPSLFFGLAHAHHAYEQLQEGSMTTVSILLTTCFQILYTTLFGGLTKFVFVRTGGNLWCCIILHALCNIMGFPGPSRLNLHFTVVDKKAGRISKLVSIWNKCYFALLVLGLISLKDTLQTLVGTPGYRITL
PGC1a acetyl inh = lowers PGC1a acetylation signal in U2OS cells; AlphaScreen anti-acetyl-lysine; with virally co-expressed GCN5 acetyltransferase; actives 0.17% (n = 350,000); inhibition, % at 15.6 µM;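 active = every replicate shows inhibition of at least 40%; inconclusive = mean inhibition at least 40% but some replicate below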
HIF act = HIF pathway transcriptional activation. activation, % at 7.5 µM (by protocol). actives 0.32% (n = 300,000). U2OS HRE-luciferase reporter, luminescence; normalized: DMSO 0%, desferrioxamine 100%;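 active = mean activation of at least 10% of the iron chelator positive control signal, with at least half of replicates also reaching 10%; inconclusive = mean and replicate majority disagree about reaching 10%; inactive = mean and most replicates under 10%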
A number is an active result.

Screening O=C1C[C@@](C(=O)NCCN2CCOCC2)(c2ccc([N+](=O)[O-])cc2)[C@@H](c2ccc(CO)cc2I)N1CC12CC3CC(CC(C3)C1)C2 returned PGC1a acetyl inh inactive.
`CC1CCCN(C(=O)Cc2ccc(F)cc2)C1` (configuration not stated) gave C2C12 statin inactive, AI-2 QS mod inactive, Rce1 inhib inactive, PGC1a acetyl inh 75 and HIF act inactive.
Screening C=C[C@@H](COC(C)=O)N(Cc1ccccc1[N+](=O)[O-])S(=O)(=O)c1ccc(Br)cc1 returned PGC1a acetyl inh inactive.
`CC1(C)CC(NC(=O)CC2CCCCC2)CC(C)(C)N1` gave C2C12 statin inactive, AI-2 QS mod inactive, Rce1 inhib inactive, PGC1a acetyl inh inactive and HIF act inactive.
Screening CC(C)CC(NC(=O)C1CCC(C)CC1)C(=O)NCc1cccnc1 (configuration not stated) returned C2C12 statin inactive, AI-2 QS mod inactive, Rce1 inhib inactive, PGC1a acetyl inh inactive and HIF act inactive.
For O=C1NN=C(c2ccccc2)CC1c1ccc(Cl)cc1Cl (configuration not stated) the results were C2C12 statin inactive, AI-2 QS mod inactive, Rce1 inhib inactive, PGC1a acetyl inh inactive and HIF act inactive.
Cc1ccc(-c2ccc3c(c2)O[C@@H](CN(C)Cc2ccncc2)[C@H](C)CN([C@H](C)CO)S3(=O)=O)cc1 was read as C2C12 statin inactive and PGC1a acetyl inh inactive.
`CCOC(=O)C1=C(C)C(c2ccccc2O)NC(=O)N1` (configuration not stated) gave C2C12 statin 87, AI-2 QS mod inactive, Rce1 inhib inactive, PGC1a acetyl inh inactive and HIF act inactive.
COc1cccc(-c2csc(N3CCN(C(=O)Nc4ccccc4OC)CC3)n2)c1 was read as C2C12 statin 77.1, AI-2 QS mod inactive, Rce1 inhib inactive, PGC1a acetyl inh inactive and HIF act inactive.
Screening COc1ccc(CN=CC2=C(O)CNC2=O)cc1OC returned C2C12 statin 94.4, AI-2 QS mod inactive, Rce1 inhib inactive, PGC1a acetyl inh inactive and HIF act inactive.
`O=C(c1ccncc1)N1CC2(C1)[C@@H](c1ccccc1)[C@@H](CO)N2C(=O)c1ccncc1` gave PGC1a acetyl inh inactive.
For Cc1ccc(S(=O)(=O)CC(=O)c2ccccc2)cc1 the results were AI-2 QS mod -79, Rce1 inhib inactive, PGC1a acetyl inh inactive and HIF act inactive.
COc1ccc(S(=O)(=O)Nc2ccc3c(c2)C(=O)N([C@H](C)CO)C[C@H](C)[C@@H](CN(C)C(=O)Nc2c(C)noc2C)O3)cc1 was read as C2C12 statin 126 and PGC1a acetyl inh inactive.
CC(C)NC(=O)Nc1ccc2c(c1)C(=O)N([C@@H](C)CO)C[C@@H](C)[C@@H](CN(C)C(=O)NC(C)C)OCCCC[C@H](C)O2 was read as PGC1a acetyl inh inactive.
For Cc1ccc(-c2noc(CCC(=O)NCC3CCN(Cc4cccc(C)c4)CC3)n2)cc1 the results were C2C12 statin 87, AI-2 QS mod inactive, Rce1 inhib inactive, PGC1a acetyl inh inactive and HIF act inactive.
Screening O=C(Nc1ccc2nc(-c3cccnc3)[nH]c2c1)C12CC3CC(CC(C3)C1)C2 returned C2C12 statin 75, AI-2 QS mod inactive, Rce1 inhib inactive, PGC1a acetyl inh inactive and HIF act inactive.
Screening COc1cccc2[nH]c(C(=O)NC(C)c3ccccc3)cc12 (configuration not stated) returned C2C12 statin inactive, AI-2 QS mod inactive, Rce1 inhib active and HIF act inactive.
For COc1ccc(CCNC(=O)CC(NC(=O)c2ccccc2Cl)c2ccccc2)cc1 (configuration not stated) the results were AI-2 QS mod inactive, Rce1 inhib inactive, PGC1a acetyl inh inactive and HIF act 46.3.
Screening Cc1cnn(CCC(=O)NNC(=S)NCC(C)C)c1 returned AI-2 QS mod inactive, Rce1 inhib inactive and HIF act inactive.
Screening CCCCC1(CC)C(=O)NC(=O)NC1=Nc1ccc(OC)cc1 (configuration not stated) returned C2C12 statin inactive, AI-2 QS mod inactive, Rce1 inhib inactive, PGC1a acetyl inh inactive and HIF act inactive.
For O=C(Nc1cccnc1)c1ccc([N+](=O)[O-])o1 the results were C2C12 statin inactive, AI-2 QS mod -108, Rce1 inhib inactive, PGC1a acetyl inh inactive and HIF act inactive.
For Cc1ccc(C2CC(c3cccs3)=NN2C(=O)c2ccc(Br)o2)cc1 (configuration not stated) the results were C2C12 statin 93, AI-2 QS mod inactive, Rce1 inhib inactive, PGC1a acetyl inh inactive and HIF act inactive.
Screening O=C(c1ccccc1)N1Cc2ccccc2[C@H]2OC(c3ccc(OCCCO)cc3)=N[C@@]2(CCS(=O)(=O)c2ccccc2)C1=O returned PGC1a acetyl inh inactive.
CCOC(=O)N1CCN(C(=O)Cc2cccs2)CC1 was read as AI-2 QS mod inactive, Rce1 inhib inactive, PGC1a acetyl inh inactive and HIF act inactive.
COc1ccc(C(=O)NCCc2c[nH]c3ccccc23)cc1 was read as C2C12 statin inactive, AI-2 QS mod inactive, Rce1 inhib inactive and HIF act inactive.
For CCn1cc([N+](=O)[O-])c(C(=O)N2N=C(c3cccc4ccccc34)CC2c2ccccc2O)n1 (configuration not stated) the results were C2C12 statin 80, AI-2 QS mod inactive, Rce1 inhib inactive, PGC1a acetyl inh inactive and HIF act inactive.
Screening O=C(COC(=O)c1ccccc1Nc1ccccc1)NCc1ccccc1Cl returned AI-2 QS mod inactive, Rce1 inhib inactive and HIF act 683.
`Oc1ccc(-c2csc(Nc3ncccn3)n2)c(O)c1` gave C2C12 statin inactive, AI-2 QS mod inactive, Rce1 inhib inactive, PGC1a acetyl inh inactive and HIF act inactive.
For CCC(C(=O)Nc1ccccc1-c1ccccc1)c1ccccc1 (configuration not stated) the results were C2C12 statin 113.0, AI-2 QS mod inactive, Rce1 inhib inactive, PGC1a acetyl inh inactive and HIF act inactive.
`C[C@@H]1CN([C@@H](C)CO)C(=O)c2ccccc2-c2ccccc2CO[C@H]1CN(C)S(=O)(=O)c1ccccc1F` gave PGC1a acetyl inh inactive.
Cn1c(Cc2ccccc2)nc(=O)c2ccccc21 was read as C2C12 statin inactive and PGC1a acetyl inh inactive.
Cc1ccc(Nc2ncccc2C(=O)O)cc1C was read as C2C12 statin inactive, AI-2 QS mod -79, Rce1 inhib inactive, PGC1a acetyl inh inactive and HIF act inactive.
Screening Cn1c(N/N=C/c2cc3ccccc3nc2Cl)nc2ccccc21 returned AI-2 QS mod inactive, Rce1 inhib inactive and HIF act 22.
Screening COc1ccc(N2C(=O)CC(Cc3ccc(Br)cc3)C2=O)cc1 (configuration not stated) returned C2C12 statin inactive, AI-2 QS mod inactive, Rce1 inhib inactive, PGC1a acetyl inh inactive and HIF act inactive.
